PubChem BioAssay (EPA / NIEHS)
Inconclusive results are not listed. Activity calls are given as the source filed them. Rule for the calls: active = hit-call score of the fitted dose curve at least 0.9, where 1 is the maximum; inconclusive = response in the unintended direction; inactive = score below 0.9.

These molecules were tested against Bile acid receptor (Homo sapiens) (UniProt Q96RI1) (assay: OT_FXR_FXRSRC1_1440: Odyssey Thera (OT) 24-hour HEK293T Protein-Complementation Assay for Farnesoid X receptor/SRC-1 Co-activator (AID 2283384)).
Sequence of Bile acid receptor (Homo sapiens) (Q96RI1 whole entry, looked up, the tested form may be a part): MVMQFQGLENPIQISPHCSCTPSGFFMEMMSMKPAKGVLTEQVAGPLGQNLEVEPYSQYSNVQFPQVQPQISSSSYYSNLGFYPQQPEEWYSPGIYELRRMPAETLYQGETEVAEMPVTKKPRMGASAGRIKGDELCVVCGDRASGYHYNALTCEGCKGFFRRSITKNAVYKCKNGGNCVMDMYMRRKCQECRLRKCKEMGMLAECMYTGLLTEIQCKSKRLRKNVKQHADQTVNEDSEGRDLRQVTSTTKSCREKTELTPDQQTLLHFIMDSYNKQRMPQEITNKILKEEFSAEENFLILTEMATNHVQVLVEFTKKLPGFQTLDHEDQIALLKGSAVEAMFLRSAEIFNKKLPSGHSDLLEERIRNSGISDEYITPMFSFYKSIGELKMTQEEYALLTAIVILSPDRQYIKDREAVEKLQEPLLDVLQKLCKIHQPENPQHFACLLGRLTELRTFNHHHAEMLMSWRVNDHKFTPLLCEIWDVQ
Description: OT_FXR_FXRSRC1_1440 is a cell-based assay that uses HEK293T, a human kidney cell line, with measurements taken at 24 hours after chemical dosing in a 384-well plate.OT_FXR_FXRSRC1_1440 is one of one assay component(s) measured or calculated from the OT_FXR_FXRSRC1_1440 assay. It is designed to make measurements of protein fragment complementation, a form of binding reporter, as detected with fluorescence intensity signals by Protein-fragment Complementation technology.Data from the assay component OT_FXR_FXRSRC1_1440 was analyzed into 1 assay endpoint. This assay endpoint, OT_FXR_FXRSRC1_1440, was analyzed in the positive analysis fitting direction relative to DMSO as the negative control and baseline of activity. Using a type of binding reporter, measures of receptor for gain-of-signal activity can be used to understand the binding at the pathway-level as they relate to the gene NR1H4. Furthermore, this assay endpoint can be referred to as a primary readout, because the performed assay has only produced 1 assay endpoint. To generalize the intended target to other relatable targets, this assay endpoint is annotated to the nuclear receptor intended target family, where the subfamily is non-steroidal.
Protein-fragment complementation assay, or PCA, is a method for the identification and quantification of protein-protein interactions. In the PCA, the proteins of interest ("bait" and "prey") are each covalently linked to fragments of a third protein (e.g. DHFR, which acts as a "reporter"). Interaction between the bait and the prey proteins brings the fragments of the reporter protein in close proximity to allow them to form a functional reporter protein whose activity can be measured.

Structure (SMILES) | outcome | AC50
O=S(=O)(O)c1ccc2ccccc2c1 | inactive | 
O=C(OCCOCCOCCOC(=O)c1ccccc1)c1ccccc1 | inactive | 
CN(C)Cc1ccccc1O | inactive | 
COC(=O)C1CCC(C(=O)OC)CC1 (stereo not given) | inactive | 
CCCCCCC(C)OC(=O)CCCCC(=O)OC(C)CCCCCC (stereo not given) | inactive | 
CNC(=S)NC | inactive | 
c1ccc(B(c2ccccc2)c2ccccc2)cc1 | inactive | 
C#C[C@]1(O)CC[C@H]2[C@@H]3CCc4cc(OC)ccc4[C@H]3CC[C@@]21C |  | 46.8 µM (active)
CCCCC(CC)COP(=O)(O)OCC(CC)CCCC (stereo not given) |  | 71.8 µM (active)
[Co] | inactive | 
CC(CCl)OP(=O)(OC(C)CCl)OC(C)CCl (stereo not given) | inactive | 
CCCCOc1ccc(N)cc1 |  | 36.9 µM (active)
C(=C(c1ccccc1)c1ccccc1)c1ccccc1 |  | 76.8 µM (active)
CC(C)OC(=O)c1ccccc1C(=O)OC(C)C | inactive | 
CCCCCCOC(=O)c1ccccc1O | inactive | 
